S1P4 agonist = S1P4 receptor agonists, primary screen, cell-based | S1P4-expressing cell line, agonist reporter assay | activation, % at 4.98 µM | hit rate 0.35% among 220,000; in the data active = activation above about 11%;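 note: 0% = DMSO vehicle and 100% = reference agonist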
Target sequence (O95977 whole entry, looked up): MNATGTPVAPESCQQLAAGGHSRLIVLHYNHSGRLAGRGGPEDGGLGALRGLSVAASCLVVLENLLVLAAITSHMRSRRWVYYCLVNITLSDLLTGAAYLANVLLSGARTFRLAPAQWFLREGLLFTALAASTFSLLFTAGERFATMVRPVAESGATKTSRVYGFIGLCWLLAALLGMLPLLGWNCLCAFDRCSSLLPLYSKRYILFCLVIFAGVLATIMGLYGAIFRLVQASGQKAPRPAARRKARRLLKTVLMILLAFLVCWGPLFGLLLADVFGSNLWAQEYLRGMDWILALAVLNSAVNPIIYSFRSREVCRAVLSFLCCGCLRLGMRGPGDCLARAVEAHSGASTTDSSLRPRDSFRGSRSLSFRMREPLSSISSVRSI
Hsp70 act = Hsp70 transcriptional activators, primary screen, cell-based, HeLa, Hsp70 promoter luciferase, luminescence, 10 µM | HeLa Hsp70 promoter luciferase reporter; scaled: vehicle 0, proteasome-inhibitor control 100% | hit rate 0.04% among 200,000 | activation, % at 10 µM;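 active = activation above the mean across all tested compounds plus 3 SD, cutoff set per campaign, cut at about 5.5% in these data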;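 note: 100% = MG132 at 30 µM as the positive control and 0% = DMSO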
S1P4 antag = S1P4 receptor antagonists, primary screen, cell-based | hit rate 0.26% among 220,000 | AID 1510, 2009 | S1P4-expressing cells, antagonist mode, reporter read-out | inhibition, % at 4.98 µM | Sphingosine 1-phosphate receptor 4 (Homo sapiens), O95977; in the data active = inhibition above about 29%;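 note: 0% = wells stimulated with agonist and 100% = vehicle wells without agonist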
CHOP inhibitor = inhibitors of CHOP promoter induction, primary screen, cell-based, unfolded protein response, luciferase reporter; hit rate 3.8% among 220,000; inhibition, % at 10 µM; AID 2732, 2010; CHO-K1 CHOP-promoter luciferase, tunicamycin-induced, 15-18 h;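 active = compounds that reduced the stress-induced luciferase reporter signal by more than about 70% of percent inhibition, limit read from the data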;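 note: 0% = tunicamycin plus vehicle and 100% = wells without tunicamycin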
The depositor's hits bear a star; nt = no result shown. Shown are actives, neighbours in structure and some others; about 4.2% of the full set was active somewhere.

SMILES | S1P4 agonist | Hsp70 act | S1P4 antag | CHOP inhibitor
O=C(COc1ccccc1-c1ccccc1)N/N=C/c1ccccn1 | -1 | 0 | -6 | 77*
O=C(/C=C/c1ccccc1)NC(NC(=S)Nc1ccc(Cl)cc1Cl)C(Cl)(Cl)Cl (stereo unspecified) | 4 | 0 | -11 | 81*
Cc1[nH]nc2c1C1(CCN(C(=O)OCc3ccccc3)CC1)C(C#N)=C(N)O2 | 1 | 0 | -5 | 73*
CC(C)=CC1C(C(=O)Nc2ccc(Br)cn2)C1(C)C (stereo unspecified) | -1 | 0 | 10 | 76*
O=C(Nc1ccccc1C(=O)Nc1nnc(C(F)(F)F)s1)c1ccccc1 | 2 | nt | -6 | 88*
O=C(C1CCC1)N1CCN(Cc2ccccc2)CC1 | 4 | 0 | -18 | 40
CC(C)(C)c1cc(NC(=O)c2ccc(OC3CCCC3)cc2)no1 | 1 | 0 | 0 | 24
CN1/C(=C\C=C(/C#N)C(=O)Nc2ccc(Cl)cc2)C(C)(C)c2ccccc21 | 1 | 0 | -13 | 75*
COc1ccc(C(=O)N2CCN(c3ccccc3OC)CC2)cc1 | -1 | 0 | -2 | 1
Cc1ccccc1-c1nc(CN2CCC(C(=O)NCc3ccco3)CC2)c(C)o1 | -2 | 0 | -1 | 22
O=C1c2ccccc2NC(c2ccc(Cl)cc2Cl)N1Cc1ccccc1 (stereo unspecified) | 1 | 0 | 12 | 87*
CC(C)(C)c1ccc(COC(=O)Nc2ccc(F)cc2)cc1 | -1 | 0 | -18 | 77*
O=C(Cc1ccccc1)NC(=S)Nc1cc(C(F)(F)F)ccc1Cl | 2 | 0 | -2 | 95*
Cc1cccc(C(=O)NC(=S)NNC(=O)c2cccs2)c1 | 0 | 0 | -1 | 52
Cc1cc2ncn(/N=C/c3ccc(-c4ccccc4)o3)c2cc1C | -1 | 0 | -12 | 77*
COC(=O)C(NNc1ccccc1)(NC(=O)c1cccc(F)c1)C(F)(F)F (stereo unspecified) | 0 | 0 | -2 | 18
Cc1c(NC(=O)c2cc(-c3ccc(O)cc3)on2)c(=O)n(-c2ccccc2)n1C | 1 | nt | 1 | 31
CCOC(=O)c1c(NC(=O)CSc2nnc(-c3ccco3)o2)sc(C)c1C | 0 | 0 | -5 | 12
CCOc1ccc(CNC(=S)N/N=C\c2ccc([N+](=O)[O-])cc2)cc1 | -2 | 0 | -4 | 46
O=C1N(Nc2ccccc2)C(c2ccc(Br)cc2)C12CCCCC2 (stereo unspecified) | 4 | 0 | -44 | 73*
O=[N+]([O-])c1cc([N+](=O)[O-])c2cccnc2c1Oc1ccccc1O | -1 | 0 | -13 | 86*
CCC(C)Sc1nnc(CNC(=O)C23CC4CC(CC(C4)C2)C3)n1C1CCCCC1 (stereo unspecified) | 2 | 0 | -8 | 95*
COc1ccc(-c2cc(C(=O)N3CC4(C)CC3CC(C)(C)C4)no2)cc1OC (stereo unspecified) | 1 | 0 | 16 | 73*
Cn1c(CC(=O)Nc2ccc(F)cc2)c(Sc2ccccc2)c2ccccc21 | 0 | 0 | -15 | 79*
COc1ccc(-c2cc(C(=O)Nc3c(Cl)cc(Cl)cc3Cl)c3ccccc3n2)cc1OC | 1 | 0 | 6 | 79*
SMILES | S1P4 agonist | Hsp70 act | S1P4 antag | CHOP inhibitor
CCOC(=O)C1CCN(C(=S)Nc2ccc(S(N)(=O)=O)cc2)CC1 | 1 | 0 | -3 | 8
COc1cccc(/C=N/NC(=O)CSc2nnc(C)n2-c2ccccc2)c1O | -1 | 0 | -1 | 24
CN(C)c1nc(NCc2ccccc2)nc(SCC(=O)Nc2ccc(Cl)c(Cl)c2)n1 | 4 | 0 | -24 | 60
CCCNC[C@H](O)COc1ccccc1C(=O)CCc1ccccc1 | nt | nt | nt | 37
Cc1nn(-c2nnc(NCc3ccccc3)nn2)c(C)c1Br | 0 | 0 | -9 | 73*
COCCNC(=O)/C(C#N)=C\c1ccc(CNC(=O)C(=O)Nc2ccc(C)c(C)c2)o1 | 1 | 0 | -8 | 35
CC(C)(C)NC(=O)NC(=O)CSc1ncc(C(F)(F)F)cc1Cl | -2 | 0 | 1 | 74*
Cc1nn(Cc2ccc(Cl)c(Cl)c2)c(C)c1NC(=O)c1cc(CC(C)C)on1 | 0 | 0 | -4 | 93*
COc1ccc(C2Nc3ccccc3C(=O)N2O)cc1CN1CCOCC1 (stereo unspecified) | -1 | 0 | -10 | -19
Cc1cc(C)c(OCC(O)CNC(C)(C)C)c(C)c1 (stereo unspecified) | 0 | 0 | -4 | -4
